Experimental findings from PubChem BioAssay (EPA / NIEHS) are described below.

Broadly, the AC50 is the concentration giving half of the maximal activity seen.

Values joined by “and” are separate entries in the source; they are usually repeats but may differ in a detail not shown here. Equal entries are not always repeated. Where a structure was tested more than once in an assay, its records may differ in their call. Active and inactive are the calls of the source. The calls were made as follows: active = hit-call score of the fitted dose curve at least 0.9, where 1 is the maximum; inactive = score below 0.9.

Read-out in this test: Interleukin-8 (IL8), CXCL8 (gene 3576)
The test is described as follows: BSK_3C_IL8: BioMAP Diversity Plus: 3C Assay for Interleukin-8 (IL8) Biomarker Activity (AID 2283020). Conditions: primary human endothelial cells (HUVEC); actives raise or lower the signal. As to the method: BSK_3C is a cell-based, multiplexed-readout assay that uses umbilical vein endothelium, a human vascular primary cell, with measurements taken at 24 hours after chemical dosing in a 96-well plate.BSK_3C_IL8 is an assay component measured in the BSK_3C assay. It measures IL-8 antibody related to regulation of gene expression using ELISA technology.Data from the assay component BSK_3C_IL8 was analyzed into 1 assay endpoint. This assay endpoint, BSK_3C_IL8, was analyzed with bidirectional fitting relative to DMSO as the negative control and baseline of activity. Using a type of binding reporter, gain or loss-of-signal activity can be used to understand changes in the signaling as they relate to the gene CXCL8. Furthermore, this assay endpoint can be referred to as a primary readout, because this assay has produced multiple assay endpoints where this one serves a signaling function. To generalize the intended target to other relatable targets, this assay endpoint is annotated to the cytokine intended target family, where the subfamily is interleukins.
The levels of cell surface (or secreted, indicated by the prefix "s") biomarker endpoints were measured by ELISA. Overt cytotoxicity to cells in confluent adherent cultures (all systems other than the BT system) was assessed by measuring total protein levels using sulforhodamine B (SRB) staining in parallel cultures at the time of biomarker measurements, indicated as SRB endpoints. For proliferation assays for adherent cell types, individual cell types are cultured at sub-confluence and relative cell numbers quantified by SRB staining at time points optimized for each system (48 h: 3C and CASM3C systems; 72 h: BT and HDF3CGF systems; 96 h: SAg system). SRB was performed by staining cells with 0.1% SRB after fixation with 10% TCA and reading wells at 560 nm.Viability and proliferation of PBMC (T cells) was quantified by Alamar Blue reduction for the SAg and BT systems. For PBMC viability (referred to as PBMC Cytotoxicity within the assay endpoint names), cells were plated (75,000/well in a 96-well plate) and then chemical samples added for 1 h before addition of activators, SEB and TSST-1 (20 ng/mL final concentration each). Cells were incubated for 90 h. Then, Alamar Blue (20 uL/well) (Invitrogen, Cat DAL1100) was added for 6 h, and the plates were read with a fluorescence microplate reader at 546/580 nm (excitation/emission). For PBMC proliferation, cells were plated and activated as above but incubated for only 16 h prior to addition of Alamar Blue. Plates were read after 6 h.
As to `CNC(=O)Oc1ccccc1OC(C)C`, the outcome was inactive.
Same read-out and setting: for `ClC1C(Cl)C(Cl)C(Cl)C(Cl)C1Cl` (stereo not given) the value was “inactive”; for `O=[N+]([O-])c1c(Cl)c(Cl)c(Cl)c(Cl)c1Cl`, “inactive”.
Regarding `CCOCN(C(=O)CCl)c1c(C)cccc1CC`, the outcome was inactive.
The same measure, in the same setting: for `CC1(C)C(C=C(Cl)Cl)C1C(=O)OC(C#N)c1ccc(F)c(Oc2ccccc2)c1` (stereo not given) the value was “inactive”; for `Cc1[nH]c(=O)n(C(C)(C)C)c(=O)c1Cl`, “inactive”.
On the same count and under the same terms, for `CN1CSC(=S)N(C)C1` the value was “inactive”; for `O=C(NC(=O)c1c(F)cccc1F)Nc1ccc(OC(F)(F)C(F)OC(F)(F)F)c(Cl)c1` (stereo not given), “inactive”.
As for `CCOc1nc(NC)nc(NC(=O)NS(=O)(=O)c2ccccc2C(=O)OC)n1`, the outcome was inactive.
For the compound `CC(C)(C)C(O)/C(=C\c1ccc(Cl)cc1Cl)n1cncn1` (stereo not given), the AC50 is 32.2 µM (active).
Consider `COP(=S)(OC)Oc1ccc(SC)c(C)c1`, for which the result was inactive.
Take `COP(=S)(OC)Oc1ccc([N+](=O)[O-])cc1`: the AC50 is 2.36 µM (active).
For the compound `CCOC1Oc2ccc(OS(C)(=O)=O)cc2C1(C)C` (stereo not given), the result was inactive.
Take `Cc1cc(C)nc(NC(=O)NS(=O)(=O)c2ccccc2C(=O)OC2COC2)n1`: the result was inactive.
Still for that read-out and setting: next, `CCC(C)Nc1c([N+](=O)[O-])cc(C(C)(C)C)cc1[N+](=O)[O-]` (stereo not given): “inactive”; `COc1cc(OC)nc(NC(=O)NS(=O)(=O)c2cc(NC=O)ccc2C(=O)N(C)C)n1`: “inactive”.
Take `O=C(O)C(F)(F)C(F)(F)C(F)(F)C(F)(F)C(F)(F)C(F)(F)C(F)(F)F`: the result was inactive; the concentration at half-maximal activity (AC50) was 30 µM (active) and 16 µM (active) and 22.5 µM (active).
In the case of `Oc1ccc(Cl)cc1Cc1ccccc1`, the concentration at half-maximal activity (AC50) was 33.6 µM (active) [middle of 7 runs].
The same measure, in the same setting: for `O=S1OCC2C(CO1)C1(Cl)C(Cl)=C(Cl)C2(Cl)C1(Cl)Cl` (stereo not given) the value was 32.7 µM (active).
As to `O=S(=O)(O)C(F)(F)C(F)(F)C(F)(F)C(F)(F)C(F)(F)C(F)(F)C(F)(F)C(F)(F)F`, the result was inactive.
Take `OCCOc1ccccc1`: the result was inactive.
Still for that read-out and setting: next, `O=C(O)COc1ccc(Cl)cc1Cl`: “inactive”.
For the compound `Oc1cc(Cl)ccc1Oc1ccc(Cl)cc1Cl`, the AC50 is 27.3 µM (active) [middle of 4 runs].
As for `N#CN`, the result was inactive.
The same measure, in the same setting: next, `COC(=O)c1ccccc1CS(=O)(=O)NC(=O)Nc1nc(OC)cc(OC)n1`: “inactive”; `CC(C)N(C(=O)COc1nnc(C(F)(F)F)s1)c1ccc(F)cc1`: “inactive”.
Consider `CCC(C)(C)C(=O)OC1=C(c2ccc(Cl)cc2Cl)C(=O)OC12CCCCC2`, for which the half-maximal activity concentration (AC50) was 30.9 µM (active).
For the compound `O=C1c2ccccc2C(=O)N1SC(Cl)(Cl)Cl`, the result was inactive.
The same measure, in the same setting: next, `CCS(=O)(=O)c1cccnc1S(=O)(=O)NC(=O)Nc1nc(OC)cc(OC)n1`: “inactive”.
Same read-out and setting: for `CCC(C)(NC(=O)c1cc(Cl)c(C)c(Cl)c1)C(=O)CCl` (stereo not given) the value was “inactive”; for `O=C(O)CCCOc1ccc(Cl)cc1Cl`, “inactive”; for `O=[N+]([O-])/N=C1\NCCN1Cc1ccc(Cl)nc1`, “inactive”.
With `C[C@H]1[C@H](c2ccc(Cl)cc2)SC(=O)N1C(=O)NC1CCCCC1`, the AC50 is 20 µM (active).
Take `COP(=O)(OC)OC=C(Cl)Cl`: the outcome was inactive.
As for `CNC(=O)CSP(=S)(OC)OC`, the result was inactive.
Still for that read-out and setting: for `O=C(Nc1ccccc1)Nc1cnns1` the value was “inactive”; for `CNC(=O)Oc1cccc(N=CN(C)C)c1`, “inactive”; for `COc1nn(CSP(=S)(OC)OC)c(=O)s1`, “inactive”.
Still for that read-out and setting: next, `Clc1ccccc1-c1nnc(-c2ccccc2Cl)nn1`: “inactive”.
